SARS PLP yeast: SARS-CoV PLP inhibition in yeast. Potency, µM (titrated, usually from 32.9 µM), without a hit: at the top dose activity, positive = growth rescue, actives largely listed as activators. 0.19% of 330,000 active. S. cerevisiae expressing SARS-CoV PLpro, growth rescue; calls by dose curve; note: potency is the fitted concentration of half-maximal effect; 0% is about no effect; nearly all actives have a fitted effect of over 55% in size
AmpC inh detg: AmpC beta-lactamase inhibition with detergent present. P00811. AmpC hydrolysis of nitrocefin, absorbance 480 nm, 0.01% Triton. Potency, µM (highest dose often 114 µM), inactives show at the top dose activity change, negative = inhibition, hits mostly inhibitors. 0.041% of 370,000 active. AID 485294;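 note: potency is the fitted concentration of half-maximal effect; 0% = no-compound wells and -100% = no-enzyme wells; nearly all actives have a fitted effect of over 25% in size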
Target sequence (P00811 whole entry, looked up): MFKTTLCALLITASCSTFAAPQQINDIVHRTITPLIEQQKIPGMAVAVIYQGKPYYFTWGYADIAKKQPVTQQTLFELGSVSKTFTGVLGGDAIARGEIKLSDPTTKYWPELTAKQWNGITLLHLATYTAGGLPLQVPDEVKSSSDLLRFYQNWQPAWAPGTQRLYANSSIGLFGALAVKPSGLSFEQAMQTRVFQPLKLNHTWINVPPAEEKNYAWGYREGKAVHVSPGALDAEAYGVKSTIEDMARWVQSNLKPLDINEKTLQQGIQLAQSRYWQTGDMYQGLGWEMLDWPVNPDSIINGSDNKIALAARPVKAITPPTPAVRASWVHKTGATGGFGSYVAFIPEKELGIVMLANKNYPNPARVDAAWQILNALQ
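AmpC (5.3 nM in the dispensed reagent) in 20 mM phosphate pH 7.0 with 0.01% (detergent screen) or 0.0001% Triton X-100 was preincubated with compounds for 15 min at room temperature. Nitrocefin was then added from an 800 uM solution, and hydrolysis was followed at 480 nm.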
NS1 function inh: inhibitors of influenza NS1 protein function. Potency, µM (series often up to 46.1 µM), without a hit: at the top dose activity, positive = more growth. 0.4% of 270,000 active; calls by dose curve; note: potency is the fitted concentration of half-maximal effect; actives are rising curves; nearly all actives have a fitted effect of over 50% in size
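Growth recovery, yeast-based: influenza A NS1 expressed in S. cerevisiae causes slow growth, and suppressors are detected by OD600. The parent strain without NS1 is used as positive control.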
AMA1 RON2 block: inhibitors of Plasmodium falciparum AMA1-RON2 interaction | AlphaScreen AMA1-biotinylated RON2 peptide binding | Potency, µM (series often up to 58.2 µM), for the others: top-dose activity change, negative = inhibition, usual class: inhibitors | 0.2% of 360,000 active | AID 720542;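 note: potency is the fitted concentration of half-maximal effect; 0% = vehicle wells and -100% = peptide control; nearly all actives have a fitted effect of over 45% in size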
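AMA1 (3D7) with his tag at 25 nM final met compounds first, then biotinylated RON2 peptide at 25 nM; detection used donor plus acceptor beads, 10 µg/mL apiece, read by AlphaScreen after 30 min at room temperature.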
AmpC inh no detg: blocks E. coli AmpC beta-lactamase in detergent-free assay; AmpC nitrocefin hydrolysis, absorbance 480 nm, 0.0001% Triton; P00811; Potency, µM (titrated, usually from 57.1 µM), for inactives: at the highest dose activity change, negative = inhibition, most hits filed as inhibitors; 0.52% of 330,000 active;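 note: potency is the fitted concentration of half-maximal effect; plate controls were no compound for no effect and no enzyme for full effect; nearly all actives have a fitted effect of over 20% in size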
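20 mM phosphate pH 7.0 + 0.01% (detergent screen) or 0.0001% Triton X-100; 5.3 nM AmpC reagent; cpd preinc 15 min RT; nitrocefin (800 uM stock) to start; A480 q20 s × 4 min; Activity was normalised to no-enzyme and no-compound control wells.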
NS1 inh valid: validation of influenza NS1 protein function inhibitors. 1,400 tested, under 10 active. shares compounds with NS1 function inh. AID 492980. influenza NS1 function cell assay, 15-point titration. activity change, negative = inhibition, % at 32.9 µM; calls by dose curve; note: 0% is about no effect
PR8 titer: influenza virus titer reduction, NS1 project. shares compounds with NS1 function inh. MDCK infected influenza A/PR/8/34, virus titer TCID50; stronger effect = lower value. virus titer (log TCID50), log10 TCID50 at 5 µM. 30% of 95 active; call rule not given here
Numbers without * were called inactive; ? = inconclusive; nt = no result shown. Rows were chosen to be rich in hits. Some 0.99% of all compounds tested hit in one or more screens of this group. Unless noted, calls come from the whole dose curve; as a rule, active = well fitted curve in the direction sought with a large enough effect; inconclusive = small, poorly fitted or top-dose-only effect, or another doubt; inactive = no such curve, though single readings can be large; an effect the other way counts as inactive or inconclusive.

SMILES	SARS PLP yeast	AmpC inh detg	NS1 function inh	AMA1 RON2 block	AmpC inh no detg	NS1 inh valid	others
Cc1nc2nc(CNC(=O)OC(C)(C)C)nn2c(C)c1CCC(=O)NCc1ccccc1Cl	nt	3%	nt	nt	nt	nt
O=c1oc2c(F)cc(F)cc2cc1S(=O)(=O)c1ccc(F)cc1	nt	15%	nt	nt	nt	nt
COc1cc(NS(=O)(=O)c2ccc(NC(=O)COc3cccc(C)c3)cc2)nc(OC)n1	2%	-15%	?	12%	?	nt
COc1cc(Cl)cc(C(c2c(C(=O)O)[nH]c3ccccc23)c2c(C(=O)O)[nH]c3ccccc23)c1O	0%	-20%	2.5µM*	-12%	-43%	19
COc1cccc(OC)c1C(=O)Nc1nc(-c2ccccc2)cs1	6%	5%	13µM*	0%	-13%	-16
CCCCC(CC)CNC(=O)Cc1ccc(-n2c(=O)[nH]c3ccccc3c2=O)cc1 (stereo not given)	nt	-5%	nt	nt	nt	nt
Nc1nccnc1C(=O)OCC(=O)C12CC3CC(CC(C3)C1)C2	2%	?	nt	-7%	-22%	nt
CSc1nn(CC(=O)Nc2ccc(C)cc2C)c(N)c1S(=O)(=O)c1ccc(Cl)cc1	nt	10%	nt	nt	nt	nt
Nc1ccc(-c2nc3cc(N)ccc3n2CCO)cc1	1%	-4%	7.9µM*	7%	-13%	2
CNC(=O)c1cc2cc(OC)ccc2n1CCN(C)C	3%	3%	3.5µM*	4%	-4%	1
O=C(CSc1ccc2nc(-c3ccccc3)cn2n1)Nc1cccc(F)c1	nt	0%	nt	nt	nt	nt
COc1ccc(S(=O)(=O)N2CCOC2CNC(=O)C(=O)NCCc2c[nH]c3ccccc23)cc1C (stereo not given)	-3%	-6%	14µM*	0%	-15%	1
C/C=C/COC(=O)c1[nH]c2c(c1C)C(=O)CC(c1ccc(N(C)C)cc1)C2 (stereo not given)	-16%	?	13µM*	-16%	-6%	?
FC(F)(F)c1nc2ccc(SSc3ccc4nc(C(F)(F)F)[nH]c4c3)cc2[nH]1	nt	nt	-15%	nt	nt	nt
O=c1cc(-c2ccc(F)cc2)[nH][nH]1	23%	-14%	13µM*	25%	-39%	20
O=C(N/N=C/c1ccncc1)c1cc2ccccc2cc1O	1%	5%	-4%	83%	-14%	nt
COc1cccc(CNS(=O)(=O)c2ccc(-c3cc(C(F)(F)F)on3)s2)c1	nt	-1%	nt	nt	nt	nt
CCOC(=O)C1=C(c2ccccc2)NC(SCC(=O)Nc2cccc(C)c2)=C(C#N)C1c1ccco1 (stereo not given)	9%	-8%	?	9%	-25%	-1
COC(=O)c1c(NC(=O)CN2C(=O)c3ccccc3C2=O)sc(Cc2ccc3c(c2)OCO3)c1C	3%	?	10µM*	5%	-59%	-37
CCOc1ccccc1CNC(=O)Cn1c(-c2ccccc2)cc(C(C)=O)c1C	nt	-1%	nt	nt	nt	nt
Cc1ccc(-n2c(O)c(/C=N/Nc3ccc(S(=O)(=O)N4CCOCC4)cc3[N+](=O)[O-])c3ccccc3c2=O)c(C)c1	-9%	?	2.5µM*	-8%	-10%	34
CCn1c(SCc2c(F)cccc2Cl)nc(=O)c2c(C(=O)OC)cc(C3CC3)nc21	nt	26%	nt	nt	nt	nt
COCC(C)N=C1NN=C(c2c[nH]c3ccccc23)CS1 (stereo not given)	13%	-4%	?	67%	-38%	-2
O=S(=O)(Nc1ncnc2c1oc1ccccc12)c1ccc(Cl)s1	11%	?	1.1µM*	10%	-18%	-1
COc1ccc(S(=O)(=O)c2cn(C)c3ccc(C)cc3c2=O)cc1	nt	6%	nt	nt	nt	nt

Source: PubChem
